# Laboratory results taken from PubChem BioAssay AID1159580 (chemical genetic matrix, 2015).
# In all, about 5,500 compounds went through this assay and about 2,000 (36%) were called active. Another 18% or so got no clear call; they are omitted. The list shows a part of the results. A number with no mark means an inactive call. No stated cut-off is given here; in the data, active means normalized growth mostly below about 0.91 (no sharp cut-off); inconclusive means no clear call, values can overlap the other calls; inactive means mostly above about 0.92.
# Experiment: chemical genetic growth profiling, strain panel (AID 1159580);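 further: tested at 20 µM; growth read once vehicle control cultures reached saturation at 30 °C; 1 = growth at the plate median or of vehicle wells; lower values mean less growth of the strain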
# Details: growth OD
# [1] = S. cerevisiae deletion strains, locus YAL013W, strain DEP1, hits give low values
# [2] = S. cerevisiae deletion strains, locus YBR229C, strain ROT2, hits give low values
# [3] = S. cerevisiae deletion strains, locus YCL061C, strain MRC1, hits give low values
# [4] = S. cerevisiae deletion strains, locus YDL101C, strain DUN1, hits give low values
# [5] = S. cerevisiae deletion strains, locus YDL134C, strain PPH21, hits give low values
# [6] = S. cerevisiae deletion strains, locus YDR150W, strain NUM1, hits give low values
# [7] = S. cerevisiae deletion strains, locus YEL061C, strain CIN8, hits give low values
# [8] = S. cerevisiae deletion strains, locus YGR078C, strain PAC10, hits give low values
# [9] = S. cerevisiae deletion strains, locus YHR030C, strain SLT2, hits give low values
# [10] = S. cerevisiae deletion strains, locus YHR087W, strain rtc3, hits give low values
# [11] = S. cerevisiae deletion strains, locus YJL187C, strain SWE1, hits give low values
# [12] = S. cerevisiae deletion strains, locus YJR043C, strain POL32, hits give low values
# [13] = S. cerevisiae deletion strains, locus YJR075W, strain HOC1, hits give low values
# [14] = S. cerevisiae deletion strains, locus YKL190W, strain CNB1, hits give low values
# [15] = S. cerevisiae deletion strains, locus YLR039C, strain RIC1, hits give low values
# [16] = S. cerevisiae deletion strains, locus YLR058C, strain SHM2 (second series), hits give low values
# [17] = S. cerevisiae deletion strains, locus YLR085C, strain ARP6, hits give low values
# [18] = S. cerevisiae deletion strains, locus YLR262C, strain YPT6, hits give low values
# [19] = S. cerevisiae deletion strains, locus YML094W, strain GIM5, hits give low values
# [20] = S. cerevisiae deletion strains, locus YMR219W, strain ESC1, hits give low values
# [21] = S. cerevisiae deletion strains, locus YMR263W, strain SAP30, hits give low values
# [22] = S. cerevisiae deletion strains, locus YNL153C, strain GIM3, hits give low values
# [23] = S. cerevisiae deletion strains, locus YNL298W, strain CLA4 (second series), hits give low values
# [24] = S. cerevisiae deletion strains, locus YNL322C, strain KRE1, hits give low values
# [25] = S. cerevisiae deletion strains, locus YNR030W, strain Alg12, hits give low values
# [26] = S. cerevisiae deletion strains, locus YPL055C, strain LGE1, hits give low values
# [27] = S. cerevisiae deletion strains, locus YPL241C, strain CIN2, hits give low values
# [28] = S. cerevisiae deletion strains, locus YPR135W, strain CTF4, hits give low values
structure (smiles),measurement,setting,value
O=C(NNC(=S)NC1CC2C=CC1C2)c1cccnc1 (centres undefined),normalized growth,[1],0.985
same,normalized growth,[2],0.992
same,normalized growth,[3],0.971
same,normalized growth,[4],0.979
same,normalized growth,[5],0.992
same,normalized growth,[6],0.971
same,normalized growth,[7],0.977
same,normalized growth,[8],0.982
same,normalized growth,[9],0.908
same,normalized growth,[10],1.07
same,normalized growth,[11],0.989
same,normalized growth,[12],0.977
same,normalized growth,[13],0.986
same,normalized growth,[14],0.997
same,normalized growth,[15],0.812
same,normalized growth,[16],0.985
same,normalized growth,[17],0.938
same,normalized growth,[18],0.809 (active)
same,normalized growth,[19],0.962
same,normalized growth,[20],0.993
same,normalized growth,[21],0.984
same,normalized growth,"S. cerevisiae deletion strains, locus YMR307W, strain GAS1, hits give low values",1.22
same,normalized growth,[22],0.993
same,normalized growth,[23],0.958
same,normalized growth,[24],0.993
same,normalized growth,[25],0.979
same,normalized growth,[26],0.979
same,normalized growth,[27],0.964
same,normalized growth,[28],0.92
O=C(NNC(=S)Nc1cccc(Cl)c1)c1cccnc1,normalized growth,[1],1
same,normalized growth,[2],1
same,normalized growth,[3],0.976
same,normalized growth,[4],0.978
same,normalized growth,[6],0.969
same,normalized growth,[7],1.01
same,normalized growth,[8],0.97
same,normalized growth,[9],0.939
same,normalized growth,[10],0.992
same,normalized growth,[11],0.985
same,normalized growth,[12],0.999
same,normalized growth,[13],0.982
same,normalized growth,[15],1.03
same,normalized growth,[16],0.997
same,normalized growth,[17],0.885
same,normalized growth,[18],1.02
same,normalized growth,[19],0.965
same,normalized growth,[20],0.999
same,normalized growth,[21],0.949
same,normalized growth,[22],0.979
same,normalized growth,[23],0.98
same,normalized growth,[24],0.994
same,normalized growth,[25],0.956
same,normalized growth,"S. cerevisiae deletion strains, locus YOL006C, strain TOP1, hits give low values",0.803
same,normalized growth,[26],0.868
same,normalized growth,[27],0.972
same,normalized growth,[28],0.893
O=C(CSCc1c(Cl)cccc1Cl)NNC(=S)NC1CC2C=CC1C2 (centres undefined),normalized growth,[1],0.99
same,normalized growth,[2],0.972
same,normalized growth,[4],0.94
same,normalized growth,[5],0.857 (active)
same,normalized growth,[6],0.956
same,normalized growth,[8],0.97
same,normalized growth,[9],0.838
same,normalized growth,[10],1.06
same,normalized growth,[11],0.979
same,normalized growth,[12],0.971
same,normalized growth,[13],0.973
same,normalized growth,[14],0.762 (active)
same,normalized growth,[15],0.607 (active)
same,normalized growth,[16],1.01
same,normalized growth,[17],0.788
same,normalized growth,[18],0.59 (active)
same,normalized growth,[19],0.827 (active)
same,normalized growth,[20],1.01
same,normalized growth,[21],0.944
same,normalized growth,"S. cerevisiae deletion strains, locus YNL128W, strain TEP1, hits give low values",0.792 (active)
same,normalized growth,[22],0.955
same,normalized growth,[23],0.658 (active)
same,normalized growth,[24],1.02
same,normalized growth,[25],0.781 (active)
same,normalized growth,[26],0.867
same,normalized growth,[27],0.696 (active)
same,normalized growth,[28],0.873
same,normalized growth,"S. cerevisiae strains, strain wild type, hits give low values",0.746 (active)
